# A selection: hits, their analogues and other compounds. The true share with any hit is near 12%.
# G9a inh: qHTS Assay for Inhibitors of Histone Lysine Methyltransferase G9a. G9a H3K9 monomethylation, AlphaScreen, 2 h. 350,000 compounds, 8.8% hits. Potency, µM (doses to about 102 µM), inactives show top-dose activity, negative = inhibition, most hits filed as inhibitors. Histone-lysine N-methyltransferase EHMT2 (Homo sapiens), Q96KQ7; also: % is scaled to controls: 0 for no effect and ±100 for the full control effect; nearly all actives have a fitted effect of over 75% in size
#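 Signal arises when biotinylated H3K9 peptide, once monomethylated, bridges streptavidin donor and antibody-captured acceptor beads. Enzyme at 20 nM was preincubated 15 min with test compounds; peptide 500 nM and SAM 20 uM then reacted for 2 h.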
# Sfp inh: qHTS Assay for Inhibitors of Bacillus subtilis Sfp phosphopantetheinyl transferase (PPTase) | 4'-phosphopantetheinyl transferase ffp (Bacillus subtilis), Q9F4F7 | Biochemical Sfp PPTase activity, qHTS | Potency, µM, without a hit: largest response in the series, negative = inhibition, usual class: inhibitors | 310,000 compounds, 3.5% hits;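 also: the enzyme is Sfp with the accession as filed and its product quenches rhodamine fluorescence; 0% = enzyme reaction without inhibitor and -100% = no enzyme wells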
#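 Buffer: 50 mM Hepes-Na pH 7.6, 10 mM MgCl2, 0.01% Nonidet P-40, 0.01% BSA. Enzyme 15 nM, pre-exposed to compound 15 min; substrates then added and fluorescence change tracked over 30 min.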
# BAZ2B block: qHTS Assay for Inhibitors of BAZ2B; Bromodomain adjacent to zinc finger domain protein 2B (Homo sapiens), Q9UIF8; AlphaScreen BAZ2B-H3K14Ac peptide displacement; Potency, µM (series often up to 114 µM), for inactives: top-dose activity change, negative = inhibition, hits mostly inhibitors; 360,000 compounds, 4.4% hits; AID 504333, 2011; also: % is scaled to controls: 0 for no effect and ±100 for the full control effect; nearly all actives have a fitted effect of over 60% in size
#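 BAZ2B 50 nM plus b-H3(5-23)K14Ac 50 nM, PBS pH 7.4/0.01% Tween-20, 30 min RT; compound added (max 110 uM), 30 min RT; streptavidin donor/Ni-chelate acceptor beads 10 ug/mL final, 20 min dark; AlphaScreen read.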
# JMJD2A Tudor inh: qHTS Assay for Inhibitors of JMJD2A-Tudor Domain | Lysine-specific demethylase 4A (Homo sapiens), O75164 | AlphaScreen JMJD2A-Tudor / H3K4me3 peptide binding | Potency, µM (titrated, usually from 114 µM), inactives show at the top dose activity change, negative = inhibition, actives largely listed as inhibitors | 390,000 compounds, 4.4% hits | AID 504339, 2011; also: % is scaled to controls: 0 for no effect and ±100 for the full control effect; nearly all actives have a fitted effect of over 50% in size
# HP1b chromo inh: HTS for Inhibitors of HP1-beta Chromodomain Interactions with Methylated Histone Tails; Chromobox protein homolog 1 (Homo sapiens), P83916; AlphaScreen HP1-beta / biotin-H3K9me3 peptide binding; Potency, µM (series often up to 114 µM), without a hit: top-dose activity change, negative = inhibition, most hits filed as inhibitors; 390,000 compounds, 0.56% hits; AID 540317, 2011; also: nearly all actives have a fitted effect of over 70% in size
#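 HP1-beta protein (50 nM final) preincubated 30 min at room temperature with biotinylated H3(1-18)K9me3 peptide (50 nM) in PBS pH 7.4, 0.01% Tween-20, then compound added for 30 min. AlphaScreen streptavidin donor/nickel chelate acceptor beads (10 ug/mL final), 30 min dark, luminescence read.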
# Active calls of the source: *; ? = inconclusive; / = not tested or not shown; [ ] = dose if it differs, or a comment. Calls follow the shape of the dose curve; as a rule, active = well fitted curve in the direction sought with a large enough effect; inconclusive = small, poorly fitted or top-dose-only effect, or another doubt; inactive = no such curve, though single readings can be large; an effect the other way counts as inactive or inconclusive. Potency is read from the fitted curve at half-maximal effect.
SMILES,G9a inh,Sfp inh,BAZ2B block,JMJD2A Tudor inh,HP1b chromo inh
CCc1c(C)sc(NC(=O)c2cc(CC(C)C)on2)c1C#N,?,-7%,-3%,6%,19%
Cc1ccccc1NC(=O)CNc1ccccc1C(=O)NCc1ccco1,40µM*,-4%,-26%,-30%,19%
Cc1ccc(C)c(-n2c(-c3ccc4c(c3)OCO4)n[nH]c2=S)c1,4µM*,-2%,?,25µM*,-6%
O=c1c2ccccc2nc2c3ccccc3c(NCc3cccnc3)nn12,7%,-2%,-2%,-3%,49%
COc1cccc(=O)c2c(C)n(CC(=O)c3ccccc3)c(C)c12,?,45µM*,?,-34%,-5%
CC[C@]12c3[nH]c4cc(CCC(=O)N(C)C)ccc4c3CCN1C(=O)[C@@H](CC(=O)NC(C)(C)C)C[C@@H]2C(=O)N1CCN(C(=O)c2ccco2)CC1,/,/,/,1%,35%
Cc1ccc(C(=O)O/N=C/c2ccc(N(C)C)cc2)cc1,/,17%,7%,-8%,44%
Cc1nc2ccccc2c(=O)n1NC(=O)c1cncc(Br)c1,4%,-8%,-8%,-13%,18%
c1ccc(-c2nc(NCc3cccnc3)c3oc4ccccc4c3n2)cc1,?,-17%,50µM*,?,48%
O=c1c2ccccc2nc2c3ccccc3c(NCc3ccccn3)nn12,32µM*,4%,50µM*,?,43%
O=C(/C=C\c1ccco1)NC(=S)Nc1ccccc1O,45µM*,?,50µM*,-12%[11.4 µM],-12%
Cn1c(=O)oc2cc(S(=O)(=O)NCCC(=O)NCc3ccc(F)cc3)ccc21,57%,17%,-13%,-2%,33%
Cc1cc(C)c[n+](-c2nc3ccccc3nc2[N-]S(=O)(=O)c2ccc(Cl)cc2)c1,?,10%,-6%,-14%,32%
Cc1ccc(C2C(C(=O)c3cc4ccccc4o3)=C(O)C(=O)N2CCN(C)C)o1 (centres undefined),/,/,/,-5%[11.4 µM],32%
Cn1cc(S(=O)(=O)NCc2ccco2)c(=O)n(C)c1=O,20%,17%,-6%,-7%,33%
N=C1C=CC=C2C1=NC1(CCCCC1)N2O,?,8.9µM*,45µM*,?,?
Cc1ccc(S(=O)(=O)NCCSCc2ccccc2)cc1,10µM*,-11%,0%,-10%,22%
O=C(c1ccoc1)N1CCC(CO)(CCc2ccccc2)CC1,2%,-4%,-12%,-11%,34%
COC(=O)CCCCC1SCC2NC(=O)NC21O (centres undefined),8.9µM*,20%,2.2µM*,0.89µM*,-95%
CCn1c(SCC(=O)Nc2cccc(C)c2)nc2c(c1=O)SC(C)C2 (centres undefined),50µM*,12%,-25%,-35%,22%
CCOC(=O)c1c(NC(C)=O)sc2c1CCC(C=O)=C2Sc1ccccc1,?,50µM*,?,?,-8%
COc1cc2ccnc(Cc3cccc(OC)c3OC)c2cc1OC,1%,-5%,-13%,79µM*,14%
O=C(O)c1cc(-c2cccs2)nc2ccc(Br)cc12,?,16%,-3%,/,/
Cc1cc(F)ccc1S(=O)(=O)Nc1ccccc1C(=O)Nc1ncn[nH]1,45%[59 µM],1%,95%,38%,119%
CCS(=O)(=O)N1CCN(C(=O)c2cccc(OC)c2)CC1,6%[59 µM],15%,/,-2%,28%
SMILES,G9a inh,Sfp inh,BAZ2B block,JMJD2A Tudor inh,HP1b chromo inh
Cc1ccc(Nc2c(-c3ccc(C)o3)nc3ccccn23)cc1,/,/,/,?,-14%
COC(=O)c1ccccc1NC(=O)Cn1c(=O)n(CCC(=O)NCc2ccccc2OC)c(=O)c2ccccc21,-10%[59 µM],/,-22%,3%,6%
CCc1cc(C(=O)N/N=C/c2ccc(O)cc2O)c2ccccc2n1,13%,23%,45µM*,79µM*,35%
C#CCOCCOCCOCCNc1nc(N2CCN(C(=O)[C@H](CCCCN)n3cc([C@@H](N)CC(N)=O)nn3)CC2)nc(N2CCN(C(=O)[C@H](CCCCN)n3cc([C@@H](N)CC(N)=O)nn3)CC2)n1,/,/,/,79µM*,40%
Cc1ccccc1-n1c(-c2csc(C)c2C)n[nH]c1=S,1µM*,-11%,-9%,50µM*,22%
O=[N+]([O-])/C(C(Cl)=C(Cl)Cl)=C(\Nc1ccc(F)cc1)n1cncn1,8.9µM*,-19%,28µM*,/,/
Cc1cccc(N(Cc2cc(=O)[nH]c3ccccc23)C(=O)C(C)C)c1,9%,23%,-1%,-4%[11.4 µM],51%
Cc1cccc(C(=O)OCc2cc(=O)n3nc(C4CCCCC4)sc3n2)c1,5%[59 µM],/,-8%,-11%,23%
N#Cc1ccc(CSc2nnc(Cc3cccs3)n2Cc2ccco2)cc1,?,14µM*,50µM*,?,-7%
O=C(NC(=S)Nc1ccccc1)c1ccc(-c2ccccc2)cc1,18%[59 µM],4%,7%,-15%,?
COC(=O)c1cc(NS(=O)(=O)c2ccc(N3CCCCCC3)c([N+](=O)[O-])c2)cc(C(=O)OC)c1,45µM*,-3%,?,?,-25%
Cc1cc(C)n(-c2ccc(C(F)(F)F)cc2[N+](=O)[O-])n1,-6%[59 µM],2%,-20%,1%,15%
CCCCN(C)C(=O)CSc1c2c(nc3ccc(Cl)cc13)CCCC2,3%[59 µM],/,/,10%,51%
CNC(=O)c1ccsc1NC(=O)C1CCN(S(=O)(=O)c2ccc(Cl)s2)CC1,-39%,/,4%,-9%,25%
CC(C)Nc1ccc(-c2nc(-c3ccco3)no2)cc1[N+](=O)[O-],-36%[59 µM],/,-27%,2%,46%
Cn1c(=O)n(C)c2cc(N3CCCCC3)c(NC(=O)c3ccccc3)cc21,19%,0%,50µM*,-12%,14%
O=C(N/N=C/c1cc(Br)cc([N+](=O)[O-])c1O)c1ccc(NC(=O)c2ccc(F)cc2)cc1,35µM*,22%,13µM*,32µM*,?
Cc1nc2ccccc2cc1C(=O)NCc1ccc(F)cc1,20%[0.0925 µM],16%,-1%,0%,39%
CCN(CC)S(=O)(=O)c1ccc(N2CCCC2)c(NC(=O)Cc2ccc(OC)cc2)c1,?,2%,-26%,-11%,7%
CCCN=C1N/C(=C\c2ccco2)C(=O)N1c1ccccc1,?,?,-8%,-19%,23%
CNC(=O)C1CC(=O)N(Cc2ccc(OC)c(OC)c2)C(=Nc2ccc(OC)cc2)S1 (centres undefined),-9%,12%,4%,-18%,12%
Cc1ccccc1NC(=O)CSc1n[nH]c(-c2ccccn2)n1,12%,?,2.8µM*,3.5µM*,60%
CSCCC(C(=O)O)N1C(=O)c2ccc(C(=O)O)cc2C1=O (centres undefined),25µM*,-9%,-10%,79µM*,21%
O=C(O)C(c1ccccc1)C(O)C1CC=CCC1 (centres undefined),/,/,/,-13%,8%
CC(CN1CCCC1)OC(=O)c1ccccc1Cl (centres undefined),?,0%,6%,-20%,10%

# Screening data from PubChem.
